KB-3-1 cytotox – qHTS assay for MDR1-selective chemotherapeutics: Primary screen using the parental adenocarcinoma cell KB-3-1. KB-3-1 viability, CellTiter-Glo ATP luminescence, 72 h. Potency, µM (top dose mostly 46.1 µM), usual class: cytotoxic. AID 1347075, 2019. actives 1.4% (n = 400,000); also: nearly all actives have a fitted effect of over 60% in size
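72 h, 37 °C compound treatment of KB-3-1 parental cells; CellTiter-Glo added, 10 min, luminescence read. Data corrected against DMSO-only plates and normalized before curve fitting.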
KB-V1 MDR tox – qHTS assay for MDR1-selective chemotherapeutics: Primary screen using the drug-selected MDR subline cells KB-V1 | actives 3.4% (n = 400,000) | Potency, µM (titrated, usually from 46.1 µM), usual class: cytotoxic | KB-V1 MDR cells viability, CellTiter-Glo, 72 h; also: nearly all actives have a fitted effect of over 60% in size
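In this primary screen, KB-V1 cells overexpressing P-gp are incubated with library compounds (lowest to highest concentration) for 72 h at 37 degrees C before a luminescent ATP viability read.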
HT1080 IDH1KD tx – qHTS for induction of synthetic lethality in tumor cells producing 2HG: qHTS for the HT-1080-IDH1KD cell line; actives 2% (n = 360,000); Potency, µM (titrated, usually from 46.1 µM), without a hit: at the highest dose activity, negative = toxicity, most hits filed as cytotoxic; HT-1080 IDH1 knockdown viability, ATP luminescence, 48 h; AID 686971, 2013;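 also: 0% = DMSO wells and -100% = cell-free medium wells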
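Cytotoxicity counter-line: IDH1KD HT-1080, 48 h, CellTiter-Glo. Curves classed by r2, magnitude and activity.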
HT1080-NT tox – qHTS for induction of synthetic lethality in tumor cells producing 2HG: qHTS for the HT-1080-NT fibrosarcoma cell line. AID 686970, 2013. actives 1.6% (n = 360,000). HT-1080-NT fibrosarcoma viability, CellTiter-Glo ATP luminescence, 48 h. Potency, µM (series often up to 46.1 µM), for the others: at the top dose activity, negative = less viability, hits mostly cytotoxic;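 also: NT is the 2HG producing partner of a matched IDH1 knockdown line; 0% = DMSO-treated cells and -100% = media-only wells without cells; nearly all actives have a fitted effect of over 55% in size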
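Toxicity toward the 2HG-producing NT line was scored as %Activity, normalised to DMSO and no-cell wells, from CellTiter-Glo luminescence after 48 hours' treatment.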
TDP1 cell CPT – qHTS for Inhibitors of human tyrosyl-DNA phosphodiesterase 1 (TDP1): qHTS in cells in presence of CPT; Potency, µM (series often up to 46.2 µM), inactives show top-dose activity change, negative = growth inhibition, actives largely listed as inhibitors; chicken DT40 Tdp1-/-;hTDP1 cells + 20 nM CPT, ATP luminescence, 48 h; AID 686979, 2013; actives 12% (n = 420,000); also: nearly all actives have a fitted effect of over 55% in size
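Chicken DT40 Tdp1-/- cells complemented with human TDP1, 400 cells/well, exposed to compounds plus 20 nM camptothecin for at least 48 h at 37 C; viability read as ATP content by CellTiter-Glo luminescence.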
TDP1 cell noCPT – qHTS for Inhibitors of human tyrosyl-DNA phosphodiesterase 1 (TDP1): qHTS in cells in absence of CPT. DT40 Tdp1-/- hTDP1 cells, no CPT, ATP luminescence, 48 h. Potency, µM (titrated, usually from 46.2 µM), for inactives: at the highest dose activity change, negative = growth inhibition, actives largely listed as inhibitors. actives 15% (n = 420,000). AID 686978, 2013; also: nearly all actives have a fitted effect of over 55% in size
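A cellular qHTS used chicken DT40 cells lacking endogenous Tdp1 but carrying stably transfected human TDP1. Compounds were applied without camptothecin, and cell growth kinetics were judged by ATP-dependent luminescence after ≥48 hr.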
Starred values were filed as active, the others as inactive; i = inactive; ? = inconclusive; . = no result given; [ ] = remark or other dose. Rows were chosen to be rich in hits. Some 19% of all compounds tested hit in one or more screens of this group. Calls follow the shape of the dose curve; as a rule, active = well fitted curve in the direction sought with a large enough effect; inconclusive = small, poorly fitted or top-dose-only effect, or another doubt; inactive = no such curve, though single readings can be large; an effect the other way counts as inactive or inconclusive. Unless noted, % is scaled to controls: 0 for no effect and ±100 for the full control effect; potency is read from the fitted curve at half-maximal effect.

SMILES	KB-3-1 cytotox	KB-V1 MDR tox	HT1080 IDH1KD tx	HT1080-NT tox	TDP1 cell CPT	TDP1 cell noCPT
CSCCC(N=C(NS(=O)(=O)c1ccccc1)c1ccccc1)C(=O)O (stereo not given)	i	i	1%	8%	-22%	0%
Cc1cc(=O)oc2cc(OCc3ccc(C(=O)OCC(=O)Nc4ccc(N(C)C)cc4)cc3)ccc12	i	?	3%	-3%	-21%	-23%
O=S(=O)(c1ccc(SCCOc2ccc(F)cc2)nc1)N1CCCC1	?	?	-13%	0%	-27%	?
CCOC(=O)c1c[nH]c2c(Cl)c(Cl)ccc2c1=O	i	i	-2%	15%	?	?
Cc1ccc(S(=O)(=O)N2CCCCC2C(=O)Nc2ccc(N(C)C)cc2)cc1 (stereo not given)	i	i	0%	-13%	-21%	?
COCCN1C(=O)c2[nH]nc(-c3c(C)cc(C)cc3O)c2C1c1cccc(O)c1 (stereo not given)	i	i	.	.	?	?
O=C1Nc2ccc(Br)cc2C1=Nc1cccnc1	i	i	?	?	12µM*	8.2µM*
Clc1cc(Cl)cc(Nc2ccccc2CN(C/C=C/c2ccc3c(c2)OCO3)Cc2ccccc2)c1	i	i	-1%	-2%	6%	-9%
O=C(O)CCCC(=O)Nc1cccc(-c2nc3ccccc3[nH]2)c1	i	i	1%	-2%	-7%	-6%
C[C@H](NC(=O)c1nc[nH]c1C(=O)N[C@@H](CCCCNC(=O)OC(C)(C)C)C(=O)OC(C)(C)C)C(=O)OCc1ccccc1	i	i	-30%	-15%	?	?
CN1CCCC(CNC(=O)c2cnn(-c3ncc4c(n3)-c3ccccc3CC4)c2C2CC2)C1 (stereo not given)	.	.	.	.	-12%[9.04 µM]	-10%
Cc1[nH]c2ccc(C(=O)OC(C)C(=O)NCc3ccccc3)cc2c1C (stereo not given)	16µM*	16µM*	?	?	13µM*	6.5µM*
CN(C)CCCN(C(=O)c1ccc2c(c1)CCCC2)c1nc2ccc(Cl)cc2s1	?	10µM*	?	?	15µM*	15µM*
CC1CC(Nc2ccccc2)c2ccccc2N1C(=O)c1ccncc1 (stereo not given)	i	i	-4%	-2%	9.2µM*	8.2µM*
CSc1ncnc2c1ccn2CC(=O)Nc1ccc(C)c(C)c1	i	i	4%	4%	?	?
CCC1CSC(Nc2ccc(C(=O)/C=C/c3ccc(Br)cc3)cc2)=N1 (stereo not given)	i	?	18µM*	?	?	?
COc1ccc(NC(=S)N2CCC(c3ccc(C)cc3)C2)cc1 (stereo not given)	i	i	2%	4%	?	?
O=[N+]([O-])c1cc(C(F)(F)F)ccc1NCCCCNS(=O)(=O)c1ccc(Cl)cc1	?	21µM*	?	?	13µM*	15µM*
CN(C)C=Nc1ccc2nc3c(cc2c1)[nH]c1ccccc13	i	i	-7%	-13%	?	12µM*
CN(C)S(=O)(=O)c1ccc(NCC2COc3ccccc3O2)c([N+](=O)[O-])c1 (stereo not given)	i	?	-10%	-14%	16µM*	23µM*
COCC(=O)N1CCC2(CCN(Cc3ccccc3OC)CC2)CC1	.	.	.	.	5%	-9%
O=C(NNC(=S)NC(=O)c1cccc([N+](=O)[O-])c1)c1ccc(O)cc1	i	i	-8%	-23%	-1%	5%
CCOc1ccc(NC(=O)C2CCCN(c3nc(C)cc(C)n3)C2)cc1 (stereo not given)	?	?	5%	-1%	?	-21%
COc1ccc(CN2C(=O)c3ccccc3C2c2nnnn2-c2ccc3c(c2)OCCO3)cc1 (stereo not given)	i	i	0%	-10%	?	16µM*
CC(C(=O)NC(C)(C)C)N(Cc1cccs1)C(=O)CCN1CCc2ccccc21 (stereo not given)	i	?	-21%	-15%	23µM*	?
SMILES	KB-3-1 cytotox	KB-V1 MDR tox	HT1080 IDH1KD tx	HT1080-NT tox	TDP1 cell CPT	TDP1 cell noCPT
Nc1nc(Nc2cccc(F)c2)nc(NCc2ccco2)c1[N+](=O)[O-]	?	?	26µM*	9.2µM*	-79%	?
CCc1nc2c(OCc3ccccc3)cccn2c1N(C)C(=O)Nc1ccccc1OC	i	i	12%	24%	?	?
c1cc(CN2CCCCC2)cc(OCCCNc2nc3ccccc3s2)c1	i	?	?	?	18µM*	12µM*
O=c1c(-c2ccc(Cl)cc2)nc2cnc(N3CCNCC3)nc2n1CCc1ccccc1	.	.	.	.	12µM*	18µM*
O=C(Nc1ccc(Cl)cc1)Nc1cccnc1	i	i	-2%	1%	16µM*	?
Cc1[nH]ccc(=O)c1OCc1c(Cl)cccc1Cl	i	i	2%	9%	-22%	-6%
CCOc1cc(C(=O)Nc2ccc(-c3cn4cccnc4n3)cc2)cc(OCC)c1OCC	.	.	.	.	12µM*	9.2µM*
CC(=O)c1ccc(NC(=O)CC2Nc3cccc4cccc(c34)NC2=O)cc1 (stereo not given)	i	?	-1%	-13%	18µM*	16µM*
COc1cc2nc(CN3CCC(Cc4ccccc4)CC3)[nH]c(=O)c2cc1OC	i	i	19%	11%	?	?
